AmpC inh detg: qHTS Inhibitors of AmpC Beta-Lactamase (assay with detergent) | P00811 | AmpC hydrolysis of nitrocefin, absorbance 480 nm, 0.01% Triton | Potency, µM (doses to about 114 µM), for inactives: at the highest dose activity change, negative = inhibition, usual class: inhibitors | hit rate 0.041% among 370,000;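 note: 0% = no-compound wells and -100% = no-enzyme wells; nearly all actives have a fitted effect of over 25% in size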
Target sequence (P00811 whole entry, looked up): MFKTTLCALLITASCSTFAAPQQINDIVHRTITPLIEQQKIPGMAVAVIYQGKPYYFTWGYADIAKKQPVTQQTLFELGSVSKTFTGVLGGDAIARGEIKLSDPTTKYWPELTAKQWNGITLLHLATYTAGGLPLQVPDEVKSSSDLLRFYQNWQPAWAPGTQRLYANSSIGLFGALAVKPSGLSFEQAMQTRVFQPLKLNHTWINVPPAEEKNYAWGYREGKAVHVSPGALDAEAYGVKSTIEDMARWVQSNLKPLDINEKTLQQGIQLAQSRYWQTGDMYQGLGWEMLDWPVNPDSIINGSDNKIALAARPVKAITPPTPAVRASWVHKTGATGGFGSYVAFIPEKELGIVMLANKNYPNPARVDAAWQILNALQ
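20 mM phosphate pH 7.0 + 0.01% (detergent screen) or 0.0001% Triton X-100; 5.3 nM AmpC reagent; cpd preinc 15 min RT; nitrocefin (800 uM stock) to start; A480 q20 s × 4 min; Activity was normalised to no-enzyme and no-compound control wells.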
AMA1 RON2 block: qHTS for Inhibitors of AMA1-RON; Towards Development of Antimalarial Drug Lead: Primary Screen; Plasmodium falciparum AMA1 (3D7) - RON2 peptide interaction; Potency, µM (series often up to 58.2 µM), for the others: at the top dose activity change, negative = inhibition, actives largely listed as inhibitors; AlphaScreen AMA1-biotinylated RON2 peptide binding; hit rate 0.2% among 360,000; AID 720542, 2013;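 note: 0% = vehicle wells and -100% = peptide control; nearly all actives have a fitted effect of over 45% in size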
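AMA1 (3D7) with his tag at 25 nM final met compounds first, then biotinylated RON2 peptide at 25 nM; detection used donor plus acceptor beads, 10 µg/mL apiece, read by AlphaScreen after 30 min at room temperature.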
AmpC inh no detg: qHTS Inhibitors of AmpC Beta-Lactamase (assay without detergent); P00811; AmpC nitrocefin hydrolysis, absorbance 480 nm, 0.0001% Triton; Potency, µM (series often up to 57.1 µM), for inactives: at the top dose activity change, negative = inhibition, most hits filed as inhibitors; hit rate 0.52% among 330,000; AID 485341, 2010;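 note: plate controls were no compound for no effect and no enzyme for full effect; nearly all actives have a fitted effect of over 20% in size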
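AmpC (5.3 nM in the dispensed reagent) in 20 mM phosphate pH 7.0 with 0.01% (detergent screen) or 0.0001% Triton X-100 was preincubated with compounds for 15 min at room temperature. Nitrocefin was then added from an 800 uM solution, and hydrolysis was followed at 480 nm.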
RE007 growth inh: qHTS Assay for Inhibitors of the HIV-1 protein Vpr | S. pombe RE007 Vpr strain, BacTiter-Glo ATP luminescence, 24 h | Potency, µM (highest dose often 92.2 µM), for inactives: at the top dose activity change, negative = less growth, most hits filed as inhibitors | hit rate 0.21% among 360,000; active = well fitted falling curve with a large enough effect; inconclusive = small, poorly fitted or top-dose-only effect; inactive = no such curve, though single readings can be large or run the other way; note: nearly all actives have a fitted effect of over 50% in size
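Fission yeast RE007 carrying one integrated HIV-1 vpr copy, seeded at OD 0.01 in PMG+AL medium with 23 nL pinned compound. Grown 24 h at 30 degrees; viability read by BacTiter-Glo luminescence after 5 min.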
The depositor's hits bear a star; [ ] = dose if it differs, or a comment. Shown are actives, neighbours in structure and some others; about 0.79% of the full set was active somewhere. Unless noted, calls come from the whole dose curve; as a rule, active = well fitted curve in the direction sought with a large enough effect; inconclusive = small, poorly fitted or top-dose-only effect, or another doubt; inactive = no such curve, though single readings can be large; an effect the other way counts as inactive or inconclusive. Unless noted, % is set by controls: 0 for no effect and ±100 for the full control effect; potency is the fitted concentration of half-maximal effect.

For CCN1/C(=C\C(=S)Nc2ccccc2)Sc2ccccc21 the results were AmpC inh detg 0.8%, AMA1 RON2 block 39.2%, AmpC inh no detg -38.4% and RE007 growth inh 2.3%.
For O=C(CCN1CCOCC1)c1ccc(Cl)cc1 the results were AmpC inh detg 10.2%, AMA1 RON2 block -17.5%, AmpC inh no detg -13.6% and RE007 growth inh 39.8µM*.
COc1ccc(OC)c(NC(=O)Cn2cnc3onc(-c4ccc(Cl)cc4)c3c2=O)c1 was read as AmpC inh detg -3.4%.
Cc1ccc(CNC(=O)c2oc3c(c2C)-c2nn(Cc4ccc(Cl)cc4)cc2CC3)cc1 was read as AmpC inh detg 19.3%.
`Oc1ccc(N=Nc2c(O)ccc3ccccc23)cc1` gave AmpC inh detg inconclusive, AMA1 RON2 block 16.8µM*, AmpC inh no detg -51.6% and RE007 growth inh inconclusive.
For CCOC(=O)c1cccc(-n2nnc3c(sc4nc(C)c(Br)c(C)c43)c2=O)c1 the results were AmpC inh detg 28.2%.
Screening COc1ccc(C2CC(c3cccc(Cl)c3)n3nc(N)nc3N2)cc1 (configuration not stated) returned AmpC inh detg inconclusive, AMA1 RON2 block 29.7%, AmpC inh no detg 0.891µM* and RE007 growth inh -3.6%.
Screening Cc1cc(C)n2c(Nc3ccc4c(c3)OCCO4)c(-c3ccccn3)nc2n1 returned AMA1 RON2 block 8.91µM* and RE007 growth inh -13.8%.
CCCc1nc(C(C)(C)O)c(C(=O)O)n1Cc1ccc(-c2ccccc2-c2nn[nH]n2)cc1 was read as AmpC inh detg 44.7µM* and AmpC inh no detg -57.2%.
For S=C1SCN(Cc2cccs2)CN1Cc1cccs1 the results were AMA1 RON2 block 143.4% and RE007 growth inh -16.5%.
O=C(Cn1cc(SCc2ccccc2F)c2ccccc21)N1CCCCC1 was read as AmpC inh detg 12.5%.
CN(C)CCCN1c2ccc(O)cc2Sc2ccc(Cl)cc21 was read as AMA1 RON2 block 20µM* and RE007 growth inh 8.8%.
For CCOC(=O)c1oc2ccc(S(=O)(=O)n3nc(-c4ccc(Br)cc4)cc3N)cc2c1C the results were AmpC inh detg 22.3%.
Screening Cc1ccc(CN2CCN(/N=C\C=C\c3ccccc3)CC2)cc1 returned AmpC inh detg -0.1%, AMA1 RON2 block 12.6µM*, AmpC inh no detg 28.8% and RE007 growth inh -30.0%.
`CC(=O)Nc1ccc(NS(=O)(=O)c2ccc3[nH]c4c(c3c2)CCCCC4)cc1` gave AmpC inh detg 13.4%.
For COc1ccc(CN2CCc3c(c(=O)n4ncc(C(=O)N5CCN(c6ccccc6OC)CC5)c4n3C)C2)cc1 the results were AmpC inh detg 6.6%.
`CN(C)c1ccc(C=c2c3ccccc3n3c2cc(-c2ccccc2)[n+]3C)cc1` gave AMA1 RON2 block 31.6µM* and RE007 growth inh inconclusive.
Screening CCc1cccc(C)c1NC(=O)C(CC)Sc1nncn2c1cc1occc12 (configuration not stated) returned AmpC inh detg -14.2%.
For Cn1c(=O)cc(OCC(=O)N2CCN(c3ccc(F)cc3)CC2)c2ccccc21 the results were AmpC inh detg 9.1%.
Screening CCOC(=O)C1CCCN(C2CC(=O)N(c3ccc(C(C)C)cc3)C2=O)C1 (configuration not stated) returned AmpC inh detg 4.9%, AMA1 RON2 block 4.2%, AmpC inh no detg 117.0% and RE007 growth inh 35.5µM*.
Screening O=C(Cn1nnc(-c2ccccc2)n1)Nc1cccc(S(=O)(=O)N2CCOCC2)c1 returned AmpC inh detg 0.0%, AMA1 RON2 block 0.8%, AmpC inh no detg 17.8µM* and RE007 growth inh 4.0%.
O=C(c1ccccc1)c1ccc2nc(-c3ccco3)c(-c3ccco3)nc2c1 was read as AmpC inh detg 3.8%, AMA1 RON2 block inconclusive, AmpC inh no detg 25.1µM* and RE007 growth inh -3.0%.
O=C1CCCC2=C1C1O[C@](CCCCN3C(=O)c4ccccc4C3=O)(Cc3c1ccc1ccccc31)O2 was read as AmpC inh detg -7.9%[22.9 µM] and AmpC inh no detg 19.3%[11.4 µM].
For COc1ccc(S(=O)(=O)N(C)C2CCN(C)CC2)cc1 the results were AmpC inh detg inconclusive, AMA1 RON2 block 0.9%, AmpC inh no detg 10µM* and RE007 growth inh 7.1%.
For COc1ccccc1-c1noc(-c2ccc(NCCc3ccccc3)c([N+](=O)[O-])c2)n1 the results were AmpC inh detg -1.9%.
CCOc1ccccc1N1CCN(C2=C(NS(=O)(=O)c3cccs3)C(=O)c3ccccc3C2=O)CC1 was read as AmpC inh detg inconclusive, AMA1 RON2 block 10µM*, AmpC inh no detg -12.8% and RE007 growth inh -11.4%.
CCCSCCCNC(=O)c1cc2n(n1)CCCN(Cc1ccc(C)cc1)C2=O was read as AmpC inh detg 1.4%.
Screening NS(=O)(=O)c1ccc(N=Nc2c(O)ccc3ccccc23)cc1 returned AmpC inh detg -8.1%, AMA1 RON2 block inconclusive, AmpC inh no detg -50.3% and RE007 growth inh 0.0%.
Screening CCN(CC)Cc1ccc(NC(=O)c2sc3cc(Cl)ccc3c2Cl)cc1 returned AmpC inh detg 0.6%, AMA1 RON2 block -21.8%, AmpC inh no detg 2.9% and RE007 growth inh 28.2µM*.
`CNc1cccc2c1C(=O)c1ccccc1C2=O` gave AmpC inh detg -9.2%, AMA1 RON2 block 3.98µM*, AmpC inh no detg -22.5% and RE007 growth inh -18.1%.
Screening O=C(O)/C=C\C(=O)Nc1ccc(Oc2ccccc2)cc1 returned AmpC inh detg 0.6%, AMA1 RON2 block -14.9%, AmpC inh no detg -15.2% and RE007 growth inh -3.1%.
For CC(C)C(=O)Nc1nc2cc3c(cc2s1)OCO3 the results were AmpC inh detg inconclusive, AMA1 RON2 block -7.2%, AmpC inh no detg 10µM* and RE007 growth inh 2.7%.
For N/C(=N\OC(=O)c1cc(Cl)ccc1Cl)c1cccnc1 the results were AmpC inh detg -6.5%, AMA1 RON2 block 0.0%, AmpC inh no detg -12.3% and RE007 growth inh -5.1%.
Screening CCC(C(=O)Nc1cc(OC)ccc1OC)n1nc(-c2ccccc2)c2c(c1=O)CCCC2 (configuration not stated) returned AmpC inh detg -2.2%.
For CC(C)Cc1ccc(S(=O)(=O)NCc2nc3cccnc3n2Cc2ccccc2)cc1 the results were AmpC inh detg -0.7%.
`S=C1SCN(Cc2ccco2)CN1Cc1ccco1` gave AmpC inh detg -8.4%, AMA1 RON2 block 70.7%, AmpC inh no detg -19.8% and RE007 growth inh 35.5µM*.
For Cc1ccc(-c2nn3c(-c4ccccc4C)nnc3c3ccccc23)cc1 the results were AmpC inh detg 20.8%.

Screening results from PubChem.
